Data published in PubChem BioAssay (NCATS).
Results filed as inconclusive are left out. Calls of active or inactive are those of the source. The call rests on the fitted dose curve; in most records, active means well fitted curve in the direction sought with a large enough effect; inconclusive means small, poorly fitted or top-dose-only effect, or another doubt; inactive means no such curve, though single readings can be large; an effect the other way counts as inactive or inconclusive.

Experiments:
[1] = target: Arylsulfatase A (Homo sapiens) (UniProt P15289); assay: qHTS screen for enhancers of Arylsulfatase A (ASA1): LOPAC Validation Assay (AID 720538); details: outcome: dose series up to 57.5 µM
Outline: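 First, ASA-I179S fibroblasts from an MLD patient adhered for 6 hrs. Next, compounds were added for 48h. Then pNCS substrate (0.5mM final) with lysis buffer reacted 14h at room temperature before NaOH stop and fluorescence measurement.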

[2] = qHTS for compounds that reverse cellular toxicity of Amyloid beta (A-beta) peptide in yeast: LOPAC Validation Assay (AID 720559);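 further: plate controls were DMSO for no effect and equimolar ferric chloride plus clioquinol rescue for full effect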
Outline: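 Activity is expressed relative to DMSO and an equimolar ferric chloride/clioquinol mix. Compounds were pinned into medium with A-beta-expressing yeast, grown 48 hr at 30 C, then read by absorbance at 600 nm.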

[3] = qHTS for Activators of Parkin Expression: LOPAC Validation Assay (NLuc Reporter) (AID 720572;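 further: 0% = DMSO and 100% = positive control compound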)
Outline: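 Neuronal cells with a Parkin promoter-driven FLuc/NLuc coincidence reporter were treated 24 h at 37 C in 7-point dose response (LOPAC). NLuc luminescence read after FLuc; signals normalized to DMSO and positive control (100%).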

[4] = qHTS for Activators of Parkin Expression: LOPAC Validation Assay (FLuc Reporter) (AID 720573;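 further: 0% = DMSO and 100% = positive control compounds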)
Outline: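 A neuronal cell line harbouring FLuc and NLuc reporters behind the Parkin promoter was exposed to compounds for 24 h. Firefly luciferase signal, measured after 10 min with detection reagent, was scaled to DMSO and positive-control wells.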

[5] = qHTS for small molecule inhibitors of Yes1 kinase: Counter Assay (AID 686950);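 further: no kinase present so only ADP-Glo detection of a fixed ADP amount is tested; luminescence from ADP-Glo reporting ADP in a fixed ATP and ADP mixture; series mostly up to about 77 µM; 0% = DMSO wells with ATP plus ADP and -100% = ATP-only wells without ADP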
Outline: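 Enzyme-free detection counter-screen: compounds preincubated 20 min in buffer, then 0.08 mM ATP plus 0.02 mM ADP added for 60 min at room temperature; ADP-Glo luminescence. Buffer 50 mM Tris pH 7.5, 10 mM MgCl2, 150 mM NaCl; normalized to ATP+ADP and ATP-only controls.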

Measured: Potency

Arylsulfatase A (Homo sapiens), sequence (P15289 whole entry, looked up): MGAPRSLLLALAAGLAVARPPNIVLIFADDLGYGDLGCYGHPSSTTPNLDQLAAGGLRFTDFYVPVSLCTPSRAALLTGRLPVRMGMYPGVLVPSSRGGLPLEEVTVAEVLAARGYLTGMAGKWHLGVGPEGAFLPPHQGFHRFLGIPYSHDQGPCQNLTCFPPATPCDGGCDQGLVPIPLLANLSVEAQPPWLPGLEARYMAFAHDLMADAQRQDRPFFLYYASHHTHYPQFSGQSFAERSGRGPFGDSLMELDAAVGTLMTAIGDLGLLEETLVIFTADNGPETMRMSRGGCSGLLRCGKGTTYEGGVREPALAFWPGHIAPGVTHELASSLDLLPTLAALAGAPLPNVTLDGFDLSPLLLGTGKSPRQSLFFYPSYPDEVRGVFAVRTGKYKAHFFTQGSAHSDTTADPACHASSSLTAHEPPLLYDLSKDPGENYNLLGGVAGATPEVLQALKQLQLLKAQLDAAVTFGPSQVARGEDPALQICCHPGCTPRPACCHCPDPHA

O=C(NCCN1CCOCC1)c1ccc(Cl)cc1
inactive: [1] | [2] | [3] | [4]

Clc1ccc(C(c2ccc(Cl)cc2)n2cc[n+](CC(OCc3ccc(Cl)cc3Cl)c3ccc(Cl)cc3Cl)c2)cc1 (stereo unspecified)
inactive: [1] | [2] | [3] | [4]

CCN(CC)C(=O)c1ccc(O)c(OC)c1
inactive: [1] inactive; inhibitor; fitted 6.012 uM | [2] | [3] | [4]

COc1ccc(Cc2nccc3cc(OC)c(OC)cc23)cc1OC
inactive: [2] | [3] | [4]

CC(C)NCC(O)COc1cccc2[nH]ccc12 (stereo unspecified)
inactive: [1] | [2] | [3]

CCN1CCC[C@H]1CNC(=O)c1cc(S(N)(=O)=O)ccc1OC
inactive: [1] | [2] | [3] | [4]

COc1ncc(-c2ccc3nccc(-c4ccnnc4)c3c2)cc1NS(=O)(=O)c1ccc(F)cc1F
inactive: [5]

CC(=O)CCCCn1c(=O)c2c(ncn2C)n(C)c1=O
inactive: [2] | [3] | [4]

CCN(CC)CCNC(=O)c1ccc(N)cc1
inactive: [1] | [2] | [3] | [4]

COc1cc(N2CCC(N3CCN(C)CC3)CC2)ccc1Nc1ncc(Cl)c(Nc2ccccc2S(=O)(=O)C(C)C)n1
inactive: [5]

O=C(O)CCc1nc(-c2ccccc2)c(-c2ccccc2)o1
inactive: [1] | [2] | [4]

COc1ccccc1N1CCN(CCCNc2cc(=O)n(C)c(=O)n2C)CC1
inactive: [1] | [2] | [3] | [4]

COc1cccc(-c2cc(=O)c3ccccc3o2)c1N
inactive: [2] | [3]

Cc1cccc(C)c1OCC(C)N (stereo unspecified)
inactive: [1] | [2] | [3] | [4]

CN1CCN(CCOc2cc(OC3CCOCC3)c3c(Nc4c(Cl)ccc5c4OCO5)ncnc3c2)CC1
inactive: [5]

NC(CO)(CO)CCc1ccc(Sc2cccc(OCc3ccccc3)c2)cc1Cl
inactive: [5]

CCCCCN(C)CCC(O)(P(=O)(O)O)P(=O)(O)O
inactive: [1] | [2] | [3] | [4]

NC(N)=Nc1nc(CSCC/C(N)=N/S(N)(=O)=O)cs1
inactive: [1] | [2] | [3] | [4]

CCN(CC)CCOC(=O)c1ccc(N)cc1
inactive: [1] | [2] | [3] | [4]

NCCS
inactive: [1] | [2] | [3] | [4]

CN(C)C1CCN(C(=O)c2ccc(NC(=O)Nc3nc(N4CCOCC4)nc(N4CCOCC4)n3)cc2)CC1
inactive: [5]

Clc1ccc(Cn2c(CN3CCCC3)nc3ccccc32)cc1
inactive: [1] inactive; inhibitor; fitted 0.0054 uM | [2] | [3] | [4]

N#Cc1ccc(NC(=O)Nc2ccccc2Br)c2n[nH]nc12
inactive: [5]

COC(=O)[C@@H]1[C@H]2C[C@H]3c4[nH]c5ccccc5c4CCN3C[C@@H]2CC[C@@H]1O
inactive: [1] inactive; inhibitor; fitted 2.3934 uM | [2] | [3] | [4]

CC1(C)CCC2=C(O1)c1ccccc1C(=O)C2=O
inactive: [1] | [2] | [3] | [4]
